# Screening results (PubChem)
# The list is a sample of the results.
# aSyn 5UTR act: Activators working through SNCA 5'UTR binding (MLPCN); alpha-synuclein 5'UTR reporter, activators screen; activity score, % (tested at 7.5 µM), hits read low; 7.1% of 300,000 active; in the data active = activity score below about -60%
# Starred values were filed as active, the others as inactive.
SMILES,aSyn 5UTR act
Cc1ccc(NC(=O)Cc2nc(CSc3nnc(-c4ccc5c(c4)OCO5)o3)cs2)cc1,-77*
Cc1cc(Cl)c2oc(C(=O)N(C)C3CCOC3)c(C)c2c1 (centres undefined),-108*
Cc1ccnc(SCC(=O)c2cccs2)n1,-95*
N#Cc1cc(C#N)c(N2CCN(c3cccc(Cl)n3)CC2)nc1N,-85*
NC(=S)Cc1nc(-c2ccc(Cl)cc2)cs1,-104*
CCC(Oc1ccccc1)C(=O)Nc1nc2ccccc2[nH]1 (centres undefined),-66*
C=COC(=O)c1sc2nc(C)cc(C)c2c1N,-62*
Cc1ccc(OCC(=O)c2cc(C)n(-c3ccccc3)c2C)c([N+](=O)[O-])n1,68
Nc1nonc1-c1noc(CCCN2C(=O)c3ccccc3C2=O)n1,-108*
Cc1nn(-c2ccc(N3CCCCC3)nn2)c(C)c1CCC(=O)Nc1ccc(F)cc1,-90*
Cc1ccc(NC(=S)N2CCCCCC2)cc1,-94*
CC(C)(C)c1cc(C(=O)N/N=C/c2ccco2)n[nH]1,-146*
CC1CCN(C(=O)c2ccc(-c3ccccc3Cl)o2)CC1,-104*
Cc1cc(C)n2nc(-c3ccc(Cl)cc3)cc2n1,-129*
C/C(=N\NC(=O)c1c(Cl)cnn1C)c1cccc(NC(=O)c2ccc(C)cc2)c1,-72*
Cc1nc(-c2ccc(NC(=O)Cc3ccccc3)cc2)cs1,-164*
O=C(CN1C(=O)c2ccccc2S1(=O)=O)c1cccc(Br)c1,84
O=[N+]([O-])c1cc([N+](=O)[O-])c2c(=Nc3ccccc3)n(-c3ccccc3)n(O)c2c1,-77*
Cc1ccc(NC(=S)c2ccc(N(C)C)cc2)cc1,55
N#C/C(=C\c1ccc(OC(=O)c2cccs2)cc1)c1nc2ccccc2[nH]1,-153*
COc1ccc(/C(C)=N/NC(=O)c2cccc(S(=O)(=O)N3CCCC3)c2)c(O)c1,78
CN(C)S(=O)(=O)c1cccc(NC(=O)COC(=O)c2cc3ccccc3oc2=O)c1,-105*
Cc1cccc(-n2ncc3c(N4CC(C)CC(C)C4)ncnc32)c1 (centres undefined),-109*
Cc1cccc(NC(=O)Nc2ccc3c(c2)N(C)C(=O)CS3)n1,-83*
O=C(N/N=C/c1ccco1)Nc1ccccc1,-130*
SMILES,aSyn 5UTR act
Brc1ccccc1/C=N/Nc1ccc2ccccc2n1,-256*
C/C(=N\NC(=O)c1c([N+](=O)[O-])c(C)nn1C)c1ccc(NC(=O)C2CCCC2)cc1,81
Nc1cc(=O)[nH]c(SCCSc2ccccc2F)n1,67
CC(=O)Nc1ccccc1C(=O)C(=O)Nc1ccc(F)c(Cl)c1,-123*
Cc1ccc(NC(=O)c2cn(-c3cccc(C)n3)cn2)cc1,-212*
CCOC(=O)C1=C(N)n2c(s/c(=C/c3ccco3)c2=O)=C(C(=O)OC)C1c1ccco1 (centres undefined),-66*
Cc1c(NS(C)(=O)=O)cccc1-c1nc2cccnc2s1,-64*
CN1CCCC1CCNc1ccc2c(=O)c3ccccc3oc2c1 (centres undefined),-130*
Cc1ccc(N2Cc3ccccc3C2=S)cc1,-154*
O=C(/C(=C(\[O-])c1ccccc1)[n+]1ccc2ccccc2c1)c1ccccc1,-72*
COc1ccc(C(=O)Nc2nc3ccccc3c(=O)[nH]2)cc1,-127*
Cc1nc(NCCc2ccc(S(N)(=O)=O)cc2)c2c3c(sc2n1)CCC3,-116*
Cc1cc(OCc2ccc(C(=O)n3cccn3)o2)ccc1Cl,-62*
CCC1=Nc2cc(C(=O)NCc3ccco3)ccc2Sc2ccc(C)cc21,104
Cc1ccc(NC(=O)Nc2cccc([N+](=O)[O-])c2)cc1F,-87*
C[n+]1cc[nH]c1SCC(=O)c1ccccc1,-72*
CCn1c(C)c(C)c2cc(C(=O)NC3CCCCCC3)ccc21,-87*
Cc1ccc(Nc2nc(CSc3nnnn3C)cs2)cc1,-103*
CCOC(=O)/C(C#N)=C1/C=CN(c2ccc(C)cc2)C=N1,-97*
CC(=O)Nc1cccc(-n2nnc(SCC(=O)c3ccccc3)n2)c1,-121*
COc1cccc(CNc2ccccn2)c1O,-100*
COc1ccc(NC(=O)Nc2ccccc2F)c([N+](=O)[O-])c1,-139*
COc1ccc(-c2csc(NC(=O)c3ccc(S(C)(=O)=O)cc3)n2)cc1,-68*
Clc1cccc(/C=N/Nc2nc(Cl)nc3ccccc23)c1,-172*
COc1cc(C(=O)N2CCN(c3cc(Cl)ccc3Cl)CC2)cc(OC)c1OC,89
SMILES,aSyn 5UTR act
COc1ccc(COC(=O)c2cc([N+](=O)[O-])ccc2N2CCOCC2)cc1F,68
O=C(NCCc1ccc(Cl)cc1)C1CCC(CNc2nc(=S)[nH]c3ccccc23)CC1 (centres undefined),65
CCC(=O)Oc1ccc(C(=O)Nc2ccc([N+](=O)[O-])cc2)cc1,-170*
CCOc1ccc(N/C(C)=C\C(=O)c2ccc3c(c2)OCCO3)cc1,-133*
CCOC(=O)c1sc2nc3n(c(=O)c2c1C)CCCCC3,-214*
O=C(/C=C/c1c(Cl)cccc1Cl)Nc1ccncc1,-293*
COc1ccc(C2=NN(C(N)=S)C(c3ccco3)C2)cc1 (centres undefined),-87*
O=C(Nc1ccncc1)c1cc2ccccc2cc1O,-79*
O=c1c2cnn(-c3ccccc3)c2nc(-c2cccs2)n1-c1cccc(Cl)c1,-63*
O=C(c1cc2cc(Cl)ccc2[nH]1)N1CCCCC1,-85*
O=C(NC(Nc1ncc(S(=O)(=O)c2ccc([N+](=O)[O-])cc2)s1)(C(F)(F)F)C(F)(F)F)c1ccc(Cl)cc1,73
COc1cc2nc(Nc3ccc(F)cc3)nc(N)c2cc1OC,-131*
Cc1ccc(C2=CSC3=NNC4(CCCCC4)NN23)cc1,-126*
Cc1cccc(N(C)S(=O)(=O)c2ccc(-c3cnc(C4CC4)o3)cc2)c1,97
NS(=O)(=O)c1ccc(N/C=C/C(=O)c2ccc(Br)cc2)cc1,-108*
NC(=O)c1ccccc1NC(=O)COc1ccc2c(c1)OCO2,-87*
C/C(=N\Nc1ccccc1)c1cccc(N)c1,-92*
COCCN(CCOC)S(=O)(=O)c1ccc(C(=O)Nc2sc3c(c2C(N)=O)CCCCC3)cc1,-107*
COc1ccc(C(=O)Nc2nc3ccccc3[nH]2)cc1,71
c1ccc(-c2ccc3c(c2)NCCN3)cc1,-113*
CCOc1ccc(N(CC(=O)NCc2ccccc2C)S(C)(=O)=O)cc1,-91*
COc1ccccc1C(=O)/C=C/c1ccc(N2CCCCC2)c([N+](=O)[O-])c1,-216*
CCOc1cccc(/C=C2\NC(=S)N(c3ccccc3)C2=O)c1O,-148*
CC(=O)Nc1cccc(-c2csc(Nc3ccc(Cl)cn3)n2)c1,-174*
CC1(C)CC(=O)C2=C(C1)c1c(ccc3ccccc13)NC2c1ccco1 (centres undefined),-193*
SMILES,aSyn 5UTR act
O=C(NNc1c2ccccc2nc2ccccc12)c1ccc(O)cc1O,-79*
O=[N+]([O-])c1ccccc1N/N=C\c1ccccc1Cl,-209*
CCOC(=O)c1cnc2c(C(=O)OCC)cnn2c1N,-63*
O=C(CSc1ccccn1)Nc1ccc2c(c1)CCC2,-77*
COCC(=O)Nc1nnc(-c2cccs2)s1,-70*
COc1ccc(C(=O)c2oc3ccc(OC)cc3c2N)cc1,-167*
O=C1N/C(=C/c2ccc(Br)s2)C(=O)N1c1ccccc1,-81*
Cc1cccc(NC(=O)Nc2ccccn2)c1C,-71*
O=C(/C=C\c1ccc(-c2ccccc2)o1)c1ccccc1,-62*
N/C(=N\OC(=O)c1cc(Cl)ccc1Cl)c1ccncc1,-229*
O=C(Nc1cccc(/C=C/c2nc3ccccc3c(=O)[nH]2)c1)c1ccccc1Cl,-132*
COc1ccc(-c2nc(SC)n(S(=O)(=O)c3ccccc3)n2)cc1,-120*
CSc1cccc(NC(=O)COc2ccccc2C)c1,-85*
Fc1ccc(-n2ncc3c(SCc4cccnc4)ncnc32)cc1,-138*
Fc1ccc(-c2ccc(Nc3cccc(F)c3)nn2)cc1,-131*
C/C(=N\NC(=O)c1cccs1)c1ccc2c(c1)OCO2,-74*
